Results taken from PubChem BioAssay AID488849 (National Center for Advancing Translational Sciences (NCATS), 2010).
Where “and” joins values, the source holds several entries; their conditions need not be identical. Equal values may be shown once. Records with an inconclusive call do not appear. Calls of active or inactive are those of the source. Calls follow the shape of the dose curve; as a rule, active = well fitted activation curve with a large enough effect; inconclusive = small, poorly fitted or top-dose-only effect; inactive = flat fitted curve, though single readings scatter.

target: Lysosomal acid glucosylceramidase (Homo sapiens) (UniProt P04062); test: qHTS Assay for Inhibitors and Activators of N370S glucocerebrosidase as a Potential Chaperone Treatment of Gaucher Disease: Activity in Non-Mutant Spleen Confirmation for Probe SAR; conditions: human spleen homogenate, 4-MU-beta-glucoside fluorescence; series mostly up to 57.5 µM
Sequence (P04062 whole entry, looked up): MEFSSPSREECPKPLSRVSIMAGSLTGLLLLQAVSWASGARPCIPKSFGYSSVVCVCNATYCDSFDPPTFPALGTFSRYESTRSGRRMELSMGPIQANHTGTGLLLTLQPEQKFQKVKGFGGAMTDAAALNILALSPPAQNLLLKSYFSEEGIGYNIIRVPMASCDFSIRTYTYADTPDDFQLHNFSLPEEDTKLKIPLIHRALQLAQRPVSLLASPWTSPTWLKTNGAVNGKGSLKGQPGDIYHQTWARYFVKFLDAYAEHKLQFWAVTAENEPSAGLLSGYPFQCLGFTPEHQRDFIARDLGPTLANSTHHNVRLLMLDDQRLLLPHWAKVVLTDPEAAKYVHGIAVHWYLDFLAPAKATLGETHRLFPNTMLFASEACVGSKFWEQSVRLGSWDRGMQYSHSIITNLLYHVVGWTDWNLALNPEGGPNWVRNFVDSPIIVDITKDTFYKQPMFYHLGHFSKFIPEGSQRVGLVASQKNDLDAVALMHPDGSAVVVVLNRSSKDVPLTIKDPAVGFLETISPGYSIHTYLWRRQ
Text: NIH Chemical Genomics Center [NCGC] NIH Molecular Libraries Probe Production Centers Network [MLPCN] MLPCN Grant: MH086442-01 Assay Submitter (PI): Wei Zheng Glucocerebrosidase (GC) catalyzes the hydrolysis of beta-glucocerebroside to glucose and ceramide in lysosomes. Mutations in the glucocerebrosidase gene result in Gaucher disease, an autosomal recessive lysosomal storage disorder. Many of the mutations encountered in patients with Gaucher disease are missense alterations that may cause misfolding, decreased stability and/or mistrafficking of this lysosomal protein. […] These inhibitors include iminosugar analogs and three non-iminosugar inhibitors identified from a previous HTS of 62,000 compounds with the wild type recombinant enzyme. However, the enhancement of enzyme activity by the chaperone action of an enzyme inhibitor must be balanced against the direct inhibition of the enzyme. An enzyme activator could also function as a chaperone by binding to the enzyme and helping to correct its misfolding and mistrafficking. While activators for GC have not yet been identified, they may have better therapeutic potential than inhibitors. Therefore the discovery and development of chemical activators may provide a new strategy for the chaperone therapy. We have optimized a new assay using N370S mutant GC derived from the spleen of a Gaucher patient. […] In addition, the MLPCN compound library has expanded, which increases the chance of finding new and better probes. This confirmation assay tests for compound activity in spleen homogenate containing wildtype enzyme.
NCGC Assay Protocol Summary: This is a fluorogenic enzyme assay with 4-methylumbelliferyl-beta-D-glucopyranoside as the substrate and wildtype glucocerebrosidase from human spleen homogenate as the enzyme preparation. Upon the hydrolysis of this fluorogenic substrate, the resulting product, […] which can be detected by a standard fluorescence plate reader. Data were normalized to the controls for basal activity (without enzyme) and 100% activity (with enzyme). The AC50 values were determined from concentration-response data modeled with the standard Hill equation. Assay buffer: 50 mM citric acid (titrated with potassium phosphate to pH 5.0), 100 mM potassium chloride, 10 mM sodium chloride, 1 mM magnesium chloride, 0.01% Tween-20. 1536-well assay protocol: (1) Add 2 ul/well of spleen homogenate (27 ug final) (2) Add 23 nL compounds in DMSO solution. The final titration was 0.5 nM to 58 uM. (3) Add 2 ul of substrate (1 mM final) (4) Incubate at 37C for 40 min. (5) Add 2 ul stop solution (1M NaOH and 1M Glycine mixture, pH 10) (6) Detect the assay plate in a ViewLux plate reader (PerkinElmer) with Ex=365 nm and Em=440nm. Keywords: Glucocerebrosidase, beta-glucosidase, Gaucher Disease, pharmacological chaperone, chaperone therapy, high throughput screening, glucocerebrosidase inhibitor, MLSMR, MLSCN, NIH Roadmap, qHTS and NCGC

SMILES	Potency
COc1ccc(NC(=O)c2cnn3c(C)cc(C)nc23)cc1OC	inactive
CNC(=O)c1cnn2c(C)cc(C)nc12	inactive
Cc1cc(C)n2ncc(C(=O)Nc3cccc(C#N)c3)c2n1	inactive
COc1ccc(NC(=O)c2cnn3c(C)cc(C)nc23)cc1	20.6 µM (active)
CCc1ccc(NC(=O)c2cnn3c(C)cc(C)nc23)cc1	2.91 µM (active)
Cc1cccc(NC(=O)c2cnn3c(C)cc(C)nc23)c1	8.19 µM (active)
Cc1cc(C)n2ncc(C(=O)Nc3ccncc3)c2n1	inactive
CC(=O)Nc1ccc(NC(=O)c2cnn3c(C)cc(C)nc23)cc1	inactive
CC(=O)Nc1ccccc1NC(=O)c1cnn2c(C)cc(C)nc12	inactive
Cc1cc(C)n2ncc(C(=O)N3CCCC3)c2n1	inactive
O=C(Nc1ccccc1Sc1ccccc1)c1cnn2c1NC(=C1CC1)C=C2C(F)F	4.61 µM (active)
Cc1cc(C)n2ncc(C(=O)Nc3ccc(Br)cc3)c2n1	2.06 µM (active)
C#Cc1ccc(NC(=O)c2cnn3c(C)cc(C)nc23)cc1	0.41 µM (active)
Cc1cc(C)n2ncc(C(=O)Nc3ccc4c(c3)OCCO4)c2n1	13 µM (active)
Cc1ccc(NC(=O)c2cnn3c(C)cc(C)nc23)c(C)c1	8.19 µM (active)
Cc1ccc(NC(=O)c2cnn3c(C)cc(C)nc23)cc1	3.26 µM (active)
Cc1cc(C)n2ncc(C(=O)NC3CCC(C(C)(C)C)CC3)c2n1 (stereo not drawn)	11.6 µM (active) and 2.06 µM (active)
Cc1cc(C)n2ncc(C(=O)Nc3ccc(C(F)(F)F)cc3)c2n1	1.46 µM (active)
Cc1cc(C)n2ncc(C(=O)NC(C)C)c2n1	inactive
Cc1cc(C)n2ncc(C(=O)Nc3ccc4c(c3)OCO4)c2n1	13 µM (active)
Cc1cc(C)n2ncc(C(=O)Nc3ccc(S(C)(=O)=O)cc3)c2n1	inactive
Cc1cc(C)n2ncc(C(=O)Nc3ccc4c(c3)CCC4)c2n1	2.91 µM (active)
Cc1cc(C)n2ncc(C(=O)Nc3ccc(C)c(C)c3)c2n1	4.11 µM (active)
